The sample as a whole holds a higher share of hits than the screen did.
Mac1 fbg inh: inhibitors of CD11b/CD18 adhesion to fibrinogen, primary screen, K562 cells, luminescence | Integrin beta-2 (Homo sapiens) + Integrin alpha-M (Homo sapiens), P05107+P11215 | ATPlite luminescence; Mn2+ added to activate the integrin | inhibition, % at 10 µM | hit rate 0.54% among 93,000 | AID 1497, 2009;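 active means primary inhibition of 50% or more at 10 µM, then 40% or more on retest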
Target sequence (P05107 whole entry, looked up, other chains not shown): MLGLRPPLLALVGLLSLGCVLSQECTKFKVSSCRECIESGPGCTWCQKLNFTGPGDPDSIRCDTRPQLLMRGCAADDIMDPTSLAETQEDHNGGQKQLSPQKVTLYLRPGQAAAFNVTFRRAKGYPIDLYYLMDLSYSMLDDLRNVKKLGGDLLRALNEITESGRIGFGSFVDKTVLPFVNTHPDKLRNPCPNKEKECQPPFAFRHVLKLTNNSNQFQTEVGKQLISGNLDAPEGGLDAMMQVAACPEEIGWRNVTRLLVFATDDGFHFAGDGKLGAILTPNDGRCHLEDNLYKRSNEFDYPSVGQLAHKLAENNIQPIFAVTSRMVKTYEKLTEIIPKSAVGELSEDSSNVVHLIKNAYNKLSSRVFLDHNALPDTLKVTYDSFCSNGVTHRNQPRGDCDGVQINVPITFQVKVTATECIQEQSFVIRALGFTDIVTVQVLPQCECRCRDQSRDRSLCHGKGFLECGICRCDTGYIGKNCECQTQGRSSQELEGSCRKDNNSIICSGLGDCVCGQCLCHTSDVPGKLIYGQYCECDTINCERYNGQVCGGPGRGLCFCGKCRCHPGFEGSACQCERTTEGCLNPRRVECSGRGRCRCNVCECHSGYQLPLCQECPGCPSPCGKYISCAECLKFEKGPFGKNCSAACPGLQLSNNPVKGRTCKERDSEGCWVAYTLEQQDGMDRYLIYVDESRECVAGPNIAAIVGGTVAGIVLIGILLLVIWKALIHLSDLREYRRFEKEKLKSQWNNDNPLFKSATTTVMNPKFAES
Cav32 inh: Cav3.2 calcium influx blockers – cell-based, Fluo-4 calcium fluorescence, FDSS, MLSMR library, primary screen | B-score at 10 µM | hit rate 4% among 100,000 | Cav3.2-expressing cells; stronger effect = lower value | Voltage-dependent T-type calcium channel subunit alpha-1H (Homo sapiens), O95180;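 active means single-dose well whose peak fluorescence ratio is a statistical outlier from its plate by either plate-standardised score or position-corrected B-score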
Mac1 fbg enh: enhancers of CD11b/CD18 adhesion to fibrinogen, primary screen, K562 cells, luminescence; Integrin beta-2 (Homo sapiens) + Integrin alpha-M (Homo sapiens), P05107+P11215; ATPlite luminescence; activation, % at 10 µM; hit rate 0.07% among 93,000;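 active means 10 µM primary screen giving 50% or more activity, confirmed by 40% or more on retest at that dose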
E coli WT exp: growth inhibitors of wild-type E. coli, primary screen, strain BW25113, expanded library, OD600 | OD600 absorbance | growth inhibition, % at 100 µM | hit rate 0.15% among 98,000;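 active means growth inhibition above about 50% at one test dose, limit read from the data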;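 further: growth measured after 20 h incubation at 37 °C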
Of the large screens only hits and unclear results are named; the others gave an inactive call.

CCOC(=O)c1cc2cc(OC)ccc2nc1C	none (no result: Mac1 fbg inh, Mac1 fbg enh, E coli WT exp)
COc1ccc(-n2c(Cc3cccn3C)nnc2SCC(=O)Nc2ccc(C)cc2C)cc1	Cav32 inh -6.3
COc1ccc(Cn2nnnc2C(c2ccccc2)N2CCN(C3CCCC3)CC2)cc1 (centres undefined)	none
O=C(Cc1ccccc1)NC(NCCc1ccccc1)C(Cl)(Cl)Cl (centres undefined)	Cav32 inh -10 (no result: Mac1 fbg inh, Mac1 fbg enh)
N#CC(c1cccc(Cl)c1)c1ccc2c(C(F)(F)F)cc(C(F)(F)F)nc2n1 (centres undefined)	Cav32 inh -9.2
O=C(Nc1ccccc1)N1CCN2C(=O)c3ccccc3C12c1ccccc1 (centres undefined)	Cav32 inh -6.87
CCN(C1CCCCC1)S(=O)(=O)c1ccc(OC)c(C)c1	Cav32 inh -6.3
O=C(Nc1ccc(Cn2cccn2)cc1)c1ccc(COc2cccc(Br)c2)cc1	Cav32 inh -4.7
O=C(Nc1ccc(Cn2cccn2)cc1)c1ccc(COc2ccc(Br)cc2)cc1	Mac1 fbg enh 52
O=C(Nc1ccccc1Cl)c1cc(S(=O)(=O)N2CCCCC2)ccc1N1CCOCC1	Cav32 inh -6.3
Cc1ccc(N2C(=O)CSC23C(=O)Nc2ccccc23)cc1 (centres undefined)	none
CCN(C1CCCCC1)S(=O)(=O)c1cc(C)ccc1OC	none
CCOC(=O)c1sc2nc(CC(=O)OC)nc(N3CCN(c4ccccn4)CC3)c2c1C	Cav32 inh -2.9
Cc1ccc(C(=O)NCC2(c3ccccc3)CCCC2)cc1	Cav32 inh -3.87 (no result: Mac1 fbg inh, Mac1 fbg enh)
O=S(=O)(c1ccc(Oc2ccc(Cl)cc2)c(S(=O)(=O)N2CCCCC2)c1)N1CCCCC1	Cav32 inh -3.5 (no result: Mac1 fbg inh, Mac1 fbg enh)
Cc1cccc(N2CCN(C(=O)NCc3ccc(Cl)cc3)CC2)c1	Cav32 inh -9.6 (no result: Mac1 fbg inh, Mac1 fbg enh, E coli WT exp)
O=C(NCc1ccccc1)N1CCN(c2ccccc2F)CC1	none
CCCCN(CCCC)S(=O)(=O)c1ccc2oc(C(=O)N3CCOCC3)c(C)c2c1	Cav32 inh -4.7
COCCN1C(=O)N[C@@H](c2ccccc2)[C@H](C(=O)OC)[C@H]1C	none (no result: Mac1 fbg inh, Mac1 fbg enh, E coli WT exp)
O=C(CCC(=O)N(CC(=O)NC1CCCC1)Cc1ccc2c(c1)OCO2)Nc1ccccn1	none
Cc1c(C(=O)NCC2COc3ccccc3O2)oc2ccc(S(=O)(=O)N3CC(C)CC(C)C3)cc12 (centres undefined)	Cav32 inh -3.9
CC(C)(C)NS(=O)(=O)c1cccc2nsnc12	none (no result: Mac1 fbg inh, Mac1 fbg enh, E coli WT exp)
CCOC(=O)C[C@H]1c2ccccc2S(=O)(=O)N1Cc1cccc(C(F)(F)F)c1	none (no result: Mac1 fbg inh, Mac1 fbg enh, E coli WT exp)
c1ccc(CSc2nnnn2-c2cccc3ccccc23)nc1	none
CCOc1ccc(NC(=O)c2ccccc2OC)cc1	none (no result: Cav32 inh)
O=C(c1ccco1)N1CCN(C(=O)N2c3ccccc3Sc3ccccc32)CC1	none
Cc1[nH]n(-c2ccccc2)c(=O)c1N=Nc1nccs1	Mac1 fbg inh 56
O=C(CN1CCc2ccccc2C1)Nc1ccccc1N1CCCCCC1	Cav32 inh -3.3
CCN=C1S/C(=C\c2sccc2C)C(=O)N1CC	none (no result: Cav32 inh, E coli WT exp)
O=c1cc(Nc2ccc3c(c2)OCCO3)[nH]c(=O)n1Cc1ccc(F)cc1	Cav32 inh -3.91 (no result: Mac1 fbg inh, Mac1 fbg enh, E coli WT exp)
Cc1ccc(C)c(N2CCN(C(=O)c3ccc(CS(=O)(=O)c4ccccc4C)o3)CC2)c1	none (no result: Cav32 inh)
CCOc1ccc(C(=O)Nc2cnn(Cc3ccc(Cl)c(Cl)c3)c2)cc1	none (no result: Mac1 fbg inh, Mac1 fbg enh)
Cn1c(=O)c2c(nc(CN3CCc4ccccc4C3)n2Cc2cccc(Cl)c2)n(C)c1=O	Cav32 inh -4.2
O=C(Cc1ccccc1)NC(Nc1ccccc1)C(Cl)(Cl)Cl (centres undefined)	Cav32 inh -4.2
CCC1CCc2c(sc(NC(=O)C3c4ccccc4Oc4ccccc43)c2C(N)=O)C1 (centres undefined)	none (no result: Cav32 inh, E coli WT exp)
CSc1cccc(NC(=O)CN(C2CCCCC2)S(C)(=O)=O)c1	Cav32 inh -5.1
CCc1nc(NCc2ccc3c(c2)OCO3)c2oc3ccccc3c2n1	Cav32 inh -3.7
CC(C)(C)NC(=O)CN(C(=O)CNC(=O)c1cccs1)c1ccc2c(c1)OCCO2	none
CN(CCOc1ccc(Cl)cc1)c1ccc(S(=O)(=O)N2CCCCC2)cn1	Cav32 inh -6.36
c1ccc(Cn2nnnc2C(c2cccs2)N2CCSCC2)cc1 (centres undefined)	none (no result: Mac1 fbg inh, Mac1 fbg enh)
COCC(C)NC(=O)C1CC(c2cccc(Br)c2)=NO1 (centres undefined)	none
Cn1c(N2CCN(c3ccccn3)CC2)nc2c1c(=O)n(Cc1ccc(Cl)cc1)c(=O)n2C	Cav32 inh -3.3
COc1cccc2c(=O)n(CC(=O)Nc3cccc(F)c3)ccc12	none
CC(Sc1nnc(N)s1)c1ccccc1Cl (centres undefined)	none
COc1ccc(C(c2nnnn2Cc2cccs2)N2CCN(c3ccccc3F)CC2)cc1 (centres undefined)	Cav32 inh -3.4
CC1(C(=O)NCCCNc2ncc(C(F)(F)F)cc2Cl)C=CC2(CCCCC2)N1C(=O)c1ccccc1 (centres undefined)	none (no result: Mac1 fbg inh, Mac1 fbg enh, E coli WT exp)
Cc1cc(N2CCN(c3ccccc3Cl)CC2)n2cc(-c3ccccc3)nc2n1	Cav32 inh -4.3
C=CCN(CC=C)CC(O)Cn1c2ccccc2c2ccccc21 (centres undefined)	Cav32 inh -3.4
COCCn1nnnc1C(c1ccc(OC)cc1OC)N1CCN(c2ccccc2F)CC1 (centres undefined)	none
O=C(Nc1nc2ccccc2s1)C1CC(=O)N(c2ccc(Cl)cc2)C1 (centres undefined)	Cav32 inh -4.69
COc1ccc(-c2cn(-c3ccc(C)cc3)c(=O)n2CC(=O)Nc2cccc(F)c2)cc1	Cav32 inh -5
CCOC(=O)COc1ccc(S(=O)(=O)Nc2ccc(C)cc2)cc1	none
COc1ccccc1N1CCN(C(=O)c2ccc3[nH]c4c(c3c2)CCCC4)CC1	none (no result: Cav32 inh, E coli WT exp)
Cc1ccc2oc(C(=O)NCc3ccc4c(c3)OCO4)c(C)c2c1	none (no result: Cav32 inh)
Cc1nc2ccccc2c(=O)n1/N=C/c1cn(-c2ccccc2)nc1-c1cccs1	Cav32 inh -4
O=C(NC1CC1)C1=C[C@@H](c2csc3ccccc23)C[C@@H](OCCCCO)O1	none (no result: Mac1 fbg inh, Mac1 fbg enh, E coli WT exp)
O=C(CNCC1CCCCC1)Nc1ccccc1N1CCCCC1	Cav32 inh -7.1 (no result: Mac1 fbg inh, Mac1 fbg enh)
COc1ccc(OC)c(C(=O)c2ccccc2)c1	none (no result: Mac1 fbg inh, Mac1 fbg enh, E coli WT exp)
O=C(Nc1ccn(Cc2ccccc2F)n1)c1ccc(COc2ccc(Br)cc2)cc1	Cav32 inh -4.6 (no result: Mac1 fbg inh, Mac1 fbg enh)
O=C(O)C[C@H]1c2cc(C(F)(F)F)ccc2S(=O)(=O)N1C1CCN(Cc2ccccc2)CC1	none (no result: Mac1 fbg inh, Mac1 fbg enh, E coli WT exp)
Cc1nn(Cc2cccc(C(=O)Nc3ccn(Cc4ccccc4F)n3)c2)c(C)c1[N+](=O)[O-]	Cav32 inh -4.3
CCOC(=O)C1=NN(c2cccc(Cl)c2)C2=NC(C)=C(C(=O)OC)C(c3cccs3)N12 (centres undefined)	none (no result: Mac1 fbg inh, Mac1 fbg enh, E coli WT exp)

Screening results (PubChem BioAssay)
